# Screening data (PubChem BioAssay)
# Hits are enriched below; roughly 7% of the tested compounds scored in any of these assays.
# rCAG binder: binders of r(CAG) RNA repeats, primary screen, biochemical, fluorescence. inhibition, % at 3 µM. r(CAG) RNA repeat, TO-PRO-1 dye displacement fluorescence. AID 651821, 2012. 370,000 compounds, 1.3% hits;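 active = inhibition above the plate cutoff, the mean of all test compounds on that plate plus 3 SD, cut at about 35% in these data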;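 also: 0% = DMSO alone and 100% = 100 µM mitoxantrone as full dye displacement; higher means more dye released from RNA so lower well fluorescence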
# proKLK7 act: proKLK7 zymogen activators, primary screen, biochemical, fluorescence intensity; purified proKLK7, EDANS-DABCYL substrate fluorescence; 100% is mature enzyme control, 0% vehicle; Kallikrein-7 (Homo sapiens), P49862; activation, % at 7 µM; 370,000 compounds, 0.9% hits;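 active = activation above the mean of all tested compounds plus 3 SD, computed per campaign excluding outliers beyond control limits, cut at about 13% in these data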
# GRIN3A LBD mod: binders of NR3A ligand-binding domain, primary screen, biophysical, differential scanning fluorimetry, uHTS | Glutamate receptor ionotropic, NMDA 3A (GRIN3A) ligand-binding domain | NR3A LBD differential scanning fluorimetry, Tm shift; 0% = protein alone, 100% = glycine-bound protein | Tm shift relative to glycine control, % at 25 µM | 340,000 compounds, 2.5% hits | AID 1259313, 2017;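 active = melting temperature shift of at least 10% of the positive control shift, at one fixed dose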
# ADAM10 inh: human ADAM10 inhibitors, primary screen, biochemical, QFRET, HTS; Disintegrin and metalloproteinase domain-containing protein 10 (Homo sapiens), O14672; recombinant ADAM10, EDANS/DABCYL FRET peptide cleavage, 3 h; inhibition, % at 7 µM; 370,000 compounds, 0.62% hits; AID 720582, 2013;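 active = inhibition above a per-campaign cutoff equal to the mean of compounds falling between control-based bounds plus 3 SD, cut at about 20% in these data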;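 also: 0% = DMSO wells while the 100% control is not disclosed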
# AHR activator: AHR activators, primary screen, cell-based, luminescence, luciferase reporter, human; 320,000 compounds, 2.5% hits; AHR-responsive luciferase reporter cells; activation, % at 5 µM; Aryl hydrocarbon receptor (Homo sapiens), P35869; in the data active = activation above about 47%;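 also: 0% = vehicle wells and 100% = reference agonist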
# ADAM17 inh: ADAM17 inhibitors, primary screen, biochemical, QFRET. Disintegrin and metalloproteinase domain-containing protein 17 (Homo sapiens), P78536. recombinant ADAM17, EDANS/DABCYL FRET peptide cleavage. inhibition, % at 6.95 µM. 370,000 compounds, 0.83% hits. AID 720648, 2013;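 active = inhibition above the mean of compounds lying between control limits plus 3 SD, set per campaign, cut at about 8.5% in these data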;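 also: 0% = DMSO-only wells as the low control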
# Target sequence (P78536 215-824 limits assumed): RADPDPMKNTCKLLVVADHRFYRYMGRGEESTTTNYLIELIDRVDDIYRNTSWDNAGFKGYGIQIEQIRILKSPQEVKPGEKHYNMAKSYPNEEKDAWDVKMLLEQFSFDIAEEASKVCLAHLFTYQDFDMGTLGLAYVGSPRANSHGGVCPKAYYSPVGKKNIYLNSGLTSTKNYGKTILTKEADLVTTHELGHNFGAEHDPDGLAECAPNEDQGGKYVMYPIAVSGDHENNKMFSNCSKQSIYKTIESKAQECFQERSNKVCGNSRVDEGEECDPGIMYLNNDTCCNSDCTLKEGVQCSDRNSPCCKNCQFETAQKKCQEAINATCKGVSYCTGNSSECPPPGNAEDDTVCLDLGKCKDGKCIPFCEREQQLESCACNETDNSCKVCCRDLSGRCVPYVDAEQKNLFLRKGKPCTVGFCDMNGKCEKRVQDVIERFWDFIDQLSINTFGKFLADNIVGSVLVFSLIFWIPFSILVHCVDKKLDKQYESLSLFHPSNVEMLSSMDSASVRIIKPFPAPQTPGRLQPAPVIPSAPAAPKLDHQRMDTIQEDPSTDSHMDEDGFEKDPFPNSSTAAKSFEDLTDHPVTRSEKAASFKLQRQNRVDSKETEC
# * hit, by the source's call; i = inactive; . = no result shown.
SMILES,rCAG binder,proKLK7 act,GRIN3A LBD mod,ADAM10 inh,AHR activator,ADAM17 inh
C/C(=N\NC(=O)OC(C)(C)C)c1ccc(-n2ccnc2)cc1,-6.9,-0.2,-0.1,-1.4,68.3*,-7.2
Fc1cccc2sc(Nc3nc4ccccc4s3)nc12,13.7,-1.3,27.6*,-43.2,43.5,-18.3
COc1ccccc1CCn1cnc(-c2ccccc2F)c1CC(C)C,-1.0,0.3,.,10.5,.,5.9
Cc1nc(SCc2nc3ccccc3[nH]2)c2oc3cc(Br)ccc3c2n1,10.3,-1.0,-6.2,-8.6,77.1*,-3.8
O=C(NNc1nc2cc3c(cc2s1)OCCO3)c1ccc(F)cc1,5.3,0.3,-1.4,-7.9,41.9,-4.0
O=c1c2ccc([N+](=O)[O-])c3cccc(c32)c2nc3ccccc3n12,.,.,.,.,50.4*,.
O=C(COc1cccnc1[N+](=O)[O-])N1CCN(S(=O)(=O)c2ccc3ccccc3c2)CC1,-1.3,0.3,14.4*,-4.1,-1.4,-3.1
CCCCc1c(-c2ccccc2OC)ncn1Cc1c(Cl)cccc1Cl,1.6,0.4,.,-9.3,.,-1.9
O=c1oc2ccccc2cc1-c1cn2ccccc2n1,-0.7,1.1,0.9,-12.5,76.2*,-1.0
Cn1cccc1-c1cc(C(=O)N/N=C/c2ccc(Cl)cc2)[nH]n1,4.0,0.2,19.0*,0.8,21.4,-1.4
O=C(Oc1ccc2c(=O)c(Oc3ccc4ccccc4c3)coc2c1)c1cccnc1,5.0,-1.7,-3.7,-231.9,4.2,-60.9
O=C(Nc1ccc(-c2csc(Nc3ccccc3)n2)cc1)c1cccc(C(F)(F)F)c1,23.9,-4.5,25.9*,12.0,1.8,3.6
O=C(COC(=O)CC1c2ccccc2CCN1S(=O)(=O)c1ccc(F)cc1)Nc1ccccc1 (configuration not stated),-1.0,0.4,2.1,11.2,-2.5,5.5
N#Cc1nc(COc2ccccc2)oc1NCCCn1ccnc1,-1.7,-0.3,-0.3,-5.9,79.0*,-1.2
CC(C)(C)S(=O)N1Cc2cc(C(=O)N3CCOCC3)nc(-c3cccc(Br)c3)c2[C@@H]1CCO (some centres not stated),8.9,-0.9,.,-17.6,.,-1.7
COc1ccc(NC(=O)c2sc(=O)n(Cc3ccccc3C#N)c2C)cc1OC,0.3,-0.1,.,-8.2,.,2.5
CSc1nnc(C)c(/C=C/Nc2ccc(Cl)cc2)n1,3.7,-0.4,-7.0,-4.8,49.8*,-6.7
CC(C)(C)NC(=O)C[C@H]1C[C@H](C(=O)N2CCOCC2)[C@@]2(C)c3[nH]c4cc(-c5ccco5)ccc4c3CCN2C1=O,.,.,0.3,.,.,.
O=C(CSC1=NS(=O)(=O)c2cc(Cl)ccc2N1)c1ccc(Cl)cc1,16.8,0.1,11.9*,-1.7,0.9,1.0
CCOC(=O)C1=C(C)N(CCC(=O)O)C(=O)NC1c1ccccc1Cl (configuration not stated),6.8,0.0,0.2,5.2,-0.4,-3.7
O=C(NCCO)C(=O)NCC1OCCCN1S(=O)(=O)c1cc(F)ccc1F (configuration not stated),2.4,0.1,136.0*,-14.9,2.8,0.1
O=[N+]([O-])c1ccc(S(=O)(=O)NCC(c2ccco2)N2CCc3ccccc3C2)cc1 (configuration not stated),1.0,-0.2,-7.3,-6.5,2.3,-4.2
C/C(=N\NC(=O)c1ccc(O)cc1)c1ccc2c(c1)Nc1ccccc1S2,5.9,1.0,20.6*,-9.0,4.1,2.8
NC(=O)CCn1c(C(=O)c2cccc([N+](=O)[O-])c2)c2ccccc2[n+]1[O-],4.5,-0.6,-3.8,-1.6,57.2*,1.6
CCOC(=O)C1(CCCc2ccccc2)CCN(C(=O)Cn2nc(C)nc2C)CC1,-11.3,-0.1,-0.9,-0.6,9.8,-6.3
SMILES,rCAG binder,proKLK7 act,GRIN3A LBD mod,ADAM10 inh,AHR activator,ADAM17 inh
C[C@]12c3[nH]c4cc(-c5ccco5)ccc4c3CCN1C(=O)[C@@H](CC(=O)NCCc1ccccn1)C[C@@H]2C(=O)N1CCCCC1,9.2,177.7*,-1.1,i,.,-158.9
O=C(NCc1ccccc1Cl)c1ccc(S(=O)(=O)Nc2cccc(C(F)(F)F)c2)cc1,30.2,-0.1,24.7*,12.2,-0.5,5.8
COc1ccc(NCc2nnc(SCC(=O)Nc3nc(-c4ccccc4)cs3)n2-c2ccccc2)cc1,8.2,0.2,11.6*,5.7,5.4,-1.5
COc1cc(NC(=O)c2ccc(Cl)cc2)c(OC)cc1NC(=O)CN1CCOCC1,-1.2,-0.1,-0.1,0.2,47.8*,-0.3
Cc1nc(-c2ccccc2)sc1C(=O)Nc1ccc(S(N)(=O)=O)cc1,7.7,0.2,11.8*,1.9,0.0,2.1
COc1cc(C(=O)N/N=C/c2ccc3c(c2)c2ccccc2n3C)ccc1O,25.1,-4.4,38.1*,-172.2,.,-62.2
C[C@@H]1CN([C@@H](C)CO)C(=O)CCCn2cc(nn2)CO[C@H]1CN(C)C(=O)Nc1cccc(C(F)(F)F)c1,0.0,1.0,.,-14.2,.,-6.2
COc1ccc(-n2nnc3c(=O)n(CC(=O)N4CCCc5ccccc54)cnc32)cc1,-0.6,0.1,11.5*,1.3,2.3,-5.5
CC1CCCCC1N(C(=O)c1cc(C2CC2)on1)C1CCCCC1 (configuration not stated),-0.6,0.1,.,5.2,.,-3.9
CCCCSc1nc2sc3c(c2c(=O)[nH]1)CC(C)(CC)OC3 (configuration not stated),0.7,-3.0,-0.5,-7.4,25.5,-7.7
[O-]/C(=C(\C(=S)Nc1cccc2ccccc12)[n+]1ccccc1)c1ccc(Cl)s1,7.3,-4.9,-7.7,-38.0,73.3*,-11.5
COc1ccc(-c2nc(-c3ccccc3)[nH]c(=O)c2C#N)cc1,8.3,0.6,2.9,4.5,-0.1,7.2
COc1ccc(C(=O)Nc2nc3ccccc3c(=O)[nH]2)cc1,7.5,0.0,-8.3,15.3,73.6*,1.4
C/C(=N\NC(=O)COc1ccc(C(C)(C)C)cc1)c1ccc(-n2ccnc2)cc1,0.7,0.8,-0.6,7.8,72.9*,2.7
O=C(Nc1ccc2nc(-c3ccc4nc[nH]c4c3)[nH]c2c1)c1cccs1,14.3,1.8,28.9*,-23.1,9.0,-4.3
COc1ccc(/C(C)=N/Nc2nc3ccccc3nc2C)cc1,0.7,0.3,-0.2,-24.9,11.3,-9.6
COc1ccc(NS(=O)(=O)c2cccc(C(=O)NNC(=O)c3ccc(NC(C)=O)cc3)c2)cc1,5.2,-0.4,2.2,-2.1,-3.3,-0.9
CCCCNC(=S)NNC(=O)C12CC3CC(CC(C3)C1)C2,-4.3,0.3,-9.7,3.9,0.1,-6.8
CC(C)(C)SCCNC(=O)CN(c1ccc(F)cc1)S(=O)(=O)c1ccccc1,-4.7,-0.7,0.4,11.1,-0.2,1.7
